# Sampled rows, rich in hits. Any-hit rate of the full collection: about 3.5%.
# GPR151 ag: activates the human receptor GPR151; Q8TDV0; PathHunter beta-arrestin GPR151 cells, luminescence; activation, % at 11.2 µM; hit rate 1% among 650,000; in the data active = activation above about 4.9%;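 also: 0% = median of compound wells and 100% = cells with positive control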
# MITF inh: blocks human microphthalmia-associated transcription factor; O75030; AlphaScreen MITF homodimerization, bead proximity signal; inhibition, % at 2.6 µM; hit rate 0.91% among 650,000; in the data active = inhibition above about 50%;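 also: 0% = vehicle wells with protein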
# FBW7 act: human FBW7 E3 ligase activation, primary screen. AlphaScreen FBW7–phospho-cyclin E peptide binding, activator screen. normalized activity (activation), % at 26.1 µM. AID 1259310. hit rate 0.13% among 650,000; in the data active = normalized activity above about 1.9%;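 also: purified mutant Fbw7 with reduced substrate affinity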
# TEAD-YAP block: TEAD-YAP interaction inhibition. HEK-TIYL cells, TEAD-Gal4/YAP UAS-luciferase luminescence. inhibition, % at 9.12 µM. AID 1259422. hit rate 1.4% among 640,000; in the data active = inhibition above about 32%;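 also: 0% = median of test compound wells and 100% = reference inhibitor wells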
# GPR151 conf act: human GPR151 activation, confirmation screen | shares compounds with GPR151 ag | GPR151 PathHunter beta-arrestin cells, luminescence, 90 min; % of EA-reagent control over plate median | activation, % at 11.2 µM | 6,700 tested, under 10 active | AID 1508609;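 active = mean percent activation across replicates above the confirmation screen cutoff of 4.91%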
# GPR119 counter: activates human GPR119 in a GPR151 counter-screen; shares compounds with GPR151 ag; GPR119 PathHunter beta-arrestin cells, luminescence, 90 min; 0 = compound-well median, 100 = enzyme-acceptor control; activation, % at 11.2 µM; hit rate 0.3% among 6,700; AID 1508611;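 active = mean percent activation in the counterscreen above 29.09%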;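 also: counterscreen on off-target GPR119 to flag nonselective hits from the GPR151 activator screen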
# Target sequence (Q8TDV5 whole entry, looked up): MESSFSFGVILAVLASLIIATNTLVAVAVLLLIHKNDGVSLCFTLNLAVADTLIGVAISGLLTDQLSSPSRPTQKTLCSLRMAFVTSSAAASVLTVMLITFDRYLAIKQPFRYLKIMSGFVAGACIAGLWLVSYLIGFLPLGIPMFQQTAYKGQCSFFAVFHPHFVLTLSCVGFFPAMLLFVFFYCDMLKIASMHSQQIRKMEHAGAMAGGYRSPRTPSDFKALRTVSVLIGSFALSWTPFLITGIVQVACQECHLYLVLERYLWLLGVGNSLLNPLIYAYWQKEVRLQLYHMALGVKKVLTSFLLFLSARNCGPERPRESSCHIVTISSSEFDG
# The depositor's hits bear a star; . = no result shown; ! = not active in a repeat.
SMILES,GPR151 ag,MITF inh,FBW7 act,TEAD-YAP block,GPR151 conf act,GPR119 counter
COc1ccc(NS(=O)(=O)c2ccc(-c3ccc(S(=O)(=O)Nc4ccc(OC)cc4OC)cc3)cc2)c(OC)c1,-1,11,0,-9,.,.
COc1cc(/C=N/Nc2nnc(C(C)(C)C)c(=O)[nH]2)cc(OC)c1OC,6.1*,3,0,8,1,-3
O=c1[nH]c(Cc2ccccc2)nc2c1C1(CCCCC1)Cc1ccccc1-2,5.1*,-18,0,-7,1,14
COc1cc(C(=O)NC(=S)Nc2cc([N+](=O)[O-])ccc2F)cc(OC)c1OC,1,5,0,3,.,.
CCOC(=O)C1=CN(Cc2ccc(F)cc2)C=C(C(=O)OCC)C1c1ccc(OCc2ccccc2)c(OC)c1,14*,-26,0,1,0,7
CCCCCOc1ccc(NC(=O)C(=O)NC2CC(C)(C)NC(C)(C)C2)cc1,0,10,0,12,.,.
C#CC(C)(C)NC(=O)COC,1,-6,0,4,.,.
Cn1nccc1Nc1nc(C(=O)Nc2ccccc2)cs1,5.6*,9,0,-14,0,-7
O=C(Cn1c(=O)n(-c2ccccc2)c(=O)c2sccc21)NC1CCCCC1,-1,12,0,-18,.,.
O=C1NCC2=C1C(c1ccc(Br)cc1)Nc1ccccc1N2 (centres undefined),5.5*,8,0,5,0,11
CS(=O)(=O)N1N=C(c2ccccc2)CC1c1ccccc1F (centres undefined),-1,-3,0,-10,.,.
COc1cc(-c2c(C#N)c(N)n3c(nc4ccccc43)c2C#N)ccc1OCCCC#N,7.3*,5,0,-6,-1,5
COc1ccc(Cl)cc1/C=C/c1[nH]c(=O)[nH]c(=O)c1[N+](=O)[O-],7.3*,-19,0,5,2,24
CC(C)(C)c1nc(Cc2ccc([N+](=O)[O-])cc2)no1,8.6*,-1,0,0,-1,2
Cc1cnc(Nc2ccncn2)nc1NC1CC1,5.7*,-6,0,3,1,0
CC(=O)Nc1c2c(nn1-c1ccc(Cl)cc1)CS(=O)(=O)C2,7.8*,14,1,-3,0,-1
CCCC1(C(=O)OCC)NC(c2ccccc2F)C2C(=O)N(c3ccccc3)C(=O)C21 (centres undefined),0,-8,0,13,.,.
N#C/C(=C/c1ccccc1[N+](=O)[O-])c1ccc2c(c1)OCO2,5.7*,6,0,-8,0,-13
O=C(Nc1ccc(F)cc1F)C(=O)N1CCCCC1,7.1*,-10,0,-33,1,3
CN1CCN(CCCOc2ncc(Nc3ncc(-c4ccc(C(F)(F)F)c(F)c4)nc3C(N)=O)cn2)CC1,6.9*,.,.,.,1,7
Cc1ccccc1-n1c(=O)cc(NCCCn2ccnc2)[nH]c1=O,14*,8,0,0,1,3
CSCCCNC(=O)Cn1nnnc1CN1CCCCCC1,13*,7,0,3,0,3
CN1C(=O)CC(Nc2ccc(N(C)C)cc2)C1=O (centres undefined),7.3*,29,0,9,0,8
O=C(CNc1cccc2ccccc12)N/N=C/c1ccccc1O,1,10,0,12,.,.
COc1ccc2cc3cc(C(=O)NCCCN4CCCCCC4)oc3nc2c1,0,-15,-1,-14,.,.
SMILES,GPR151 ag,MITF inh,FBW7 act,TEAD-YAP block,GPR151 conf act,GPR119 counter
COc1cc(OC)c(CN2CCc3nnc(C4CCCO4)n3CC2)c(OC)c1 (centres undefined),5.3*,-5,0,-12,0,4
COc1cccc(-c2nc(C(N)=O)c3[nH]c(=O)n(-c4ccc(C)cc4)c3n2)c1OC,0,6,0,-17,.,.
Cc1ccc(NC(=O)CN2C(=O)C(=O)N(C3CCCC3)C2=O)cc1Cl,0,9,0,15,.,.
CCN(CC)c1nc(Nc2ccccc2)nc(Nc2nc3ccccc3n2C)n1,-1,4,1,-3,.,.
CC1CC(C)CN(C(=O)CN2C(=O)NC(Cc3ccccc3)(Cc3ccccc3)C2=O)C1 (centres undefined),5.0*,2,0,9,0,13
Cc1ccc(OCCN2CCNCC2)c(Br)c1,-1,47,0,1,.,.
CC(C)C1Oc2ccccc2N(CC(=O)NCCCN2C(C)CCCC2C)C1=O (centres undefined),5.0*,18,0,12,0,-3
CC(C)CCN1CCNC(=O)C1CC(=O)N(C)CCc1cnn(C)c1 (centres undefined),5.6*,18,0,-3,0,6
C/C(CC(=O)Nc1cccc2c1CCCC2)=N\NC(=O)c1cccc(O)c1,-1,5,0,14,.,.
CNC(=O)c1cncnc1Nc1cc(Nc2ccc3c(c2)CC(=O)N3)ncc1C(F)(F)F,0,2,0,25,.,.
CC1CCCCC1NC(=O)CNC(=S)N(Cc1cccs1)C1CCCCC1 (centres undefined),0,-15,0,-14,.,.
CC(C)(C)n1nc2c(c1NC(=O)C1CCCCC1)CS(=O)C2 (centres undefined),1,6,0,0,.,.
Fc1ccccc1-c1cc(NCCCN2CCOCC2)nc(-c2ccncc2)n1,1,5,0,10,.,.
O=C(Nc1ccccc1C(=O)NC1CCCCC1)c1cccc(S(=O)(=O)NC2CCCCC2)c1,0,15,0,3,.,.
Cc1ccccc1NC(=O)C(C)(C)N(Cc1ccco1)C(=O)C(C)Oc1cc(Cl)c(Cl)cc1Cl (centres undefined),5.6*,12,0,-8,0,-8
COC(=O)C1=CN(C(C)C)C=C(C(=O)OC)C1c1ccccc1Br,-1,3,2,-9,.,.
CCCCC(=O)Nc1cccc(NC(=O)COc2cccc(C)c2)c1,1,1,0,-10,.,.
OCC1CCN(C2CCCN(Cc3ccccc3C(F)(F)F)C2)CC1 (centres undefined),-2,-1,0,-4,.,.
CCOC(=O)c1ccccc1NC(=O)c1cn(-c2ccc(F)cc2F)c(=O)c2ccccc12,6.7*,7,0,0,0,8
COc1ccc(C2NC(C(=O)O)C3C(=O)N(c4ccc(F)cc4)C(=O)C23)c(OC)c1 (centres undefined),1,-5,0,4,.,.
CN(C)S(=O)(=O)c1ccc(C(=O)Nc2ccc(Cc3ccncc3)cc2)cc1,1,-5,0,22,.,.
COC(=O)c1cc(-c2ccccc2)n(CC(=O)O)c1C,5.5*,-7,0,-26,-1,-9

# Compound activity from PubChem BioAssay.
